# PMC11006913
# Residue numbers refer to the chain shown, from its start.
# How the values were obtained:
# Experiment in all cases: PBM; 200 nM protein, PBS
# Settings in all cases: dsDNA, one strand shown
# NKX2-5 [1] = biological target: NKX2-5 (Homo sapiens, UniProt P52952 125-210, R139K)
# HOXA2 [2] = biological target: HOXA2 (Homo sapiens, UniProt O43364 129-215, R185T)
# HOXA2 [3] = biological target: HOXA2 (Homo sapiens, UniProt O43364 129-215, R185K)
# HOXA2 [4] = biological target: HOXA2 (Homo sapiens, UniProt O43364 129-215, Y150S)
# HOXA2 [5] = biological target: HOXA2 (Homo sapiens, UniProt O43364 129-215)
# NKX2-5 [6] = biological target: NKX2-5 (Homo sapiens, UniProt P52952 125-210)
# HOXA7 [7] = biological target: HOXA7 (Homo sapiens, UniProt P31268 116-202)
# HOXA7 [8] = biological target: HOXA7 (Homo sapiens, UniProt P31268 116-202, W177C)
# ALX4 [9] = biological target: ALX4 (Homo sapiens, UniProt Q9H161 200-286)
# ALX4 [10] = biological target: ALX4 (Homo sapiens, UniProt Q9H161 200-286, Q225E)
# HOXC9 [11] = biological target: HOXC9 (Homo sapiens, UniProt P31274 178-260, K195R)
# HOXC9 [12] = biological target: HOXC9 (Homo sapiens, UniProt P31274 178-260)
# ALX3 [13] = biological target: ALX3 (Homo sapiens, UniProt O95076 139-225, N203Q)
# HOXC9 [14] = biological target: HOXC9 (Homo sapiens, UniProt P31274 178-260, R193K)
# ALX3 [15] = biological target: ALX3 (Homo sapiens, UniProt O95076 139-225)
# PROP1 [16] = biological target: PROP1 (Homo sapiens, UniProt O75360 56-141)
# PROP1 [17] = biological target: PROP1 (Homo sapiens, UniProt O75360 56-141, R99H)
# ALX3 [18] = biological target: ALX3 (Homo sapiens, UniProt O95076 139-225, L168Q)
# HOXC9 [19] = biological target: HOXC9 (Homo sapiens, UniProt P31274 178-260, R222W)
# ALX3 [20] = biological target: ALX3 (Homo sapiens, UniProt O95076 139-225, L168V)
# PROP1 [21] = biological target: PROP1 (Homo sapiens, UniProt O75360 56-141, F88S)
# ALX3 [22] = biological target: ALX3 (Homo sapiens, UniProt O95076 139-225, N203S)
# HOXD13 [23] = biological target: HOXD13 (Homo sapiens, UniProt P35453 263-343, T313R)
# HOXD13 [24] = biological target: HOXD13 (Homo sapiens, UniProt P35453 263-343)
# HOXD13 [25] = biological target: HOXD13 (Homo sapiens, UniProt P35453 263-343, T313A)
# NKX2-6 [26] = biological target: T1, NKX2-6 (Homo sapiens, UniProt A6NCS4 118-204, R150C)
# T1 sequence: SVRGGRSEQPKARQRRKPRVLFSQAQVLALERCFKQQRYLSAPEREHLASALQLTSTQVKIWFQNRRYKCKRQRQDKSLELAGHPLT
# NKX3-2 [27] = biological target: NKX3-2 (Homo sapiens, UniProt P78367 192-278, P234S)
# NKX3-2 [28] = biological target: NKX3-2 (Homo sapiens, UniProt P78367 192-278)
# MSX2 [29] = biological target: MSX2 (Homo sapiens, UniProt P35548 130-214, R199I)
# MSX2 [30] = biological target: MSX2 (Homo sapiens, UniProt P35548 130-214)
# MSX2 [31] = biological target: MSX2 (Homo sapiens, UniProt P35548 130-214, F161Y)
# NKX2-6 [32] = biological target: T2, NKX2-6 (Homo sapiens, UniProt A6NCS4 118-204)
# T2 sequence: T1 sequence with C33R
# NKX2-6 [33] = biological target: T3, NKX2-6 (Homo sapiens, UniProt A6NCS4 118-204, F151L)
# T3 sequence: T1 sequence with C33R, F34L
# ALX1 [34] = biological target: ALX1 (Homo sapiens, UniProt Q15699 118-204, L144V)
# ALX1 [35] = biological target: ALX1 (Homo sapiens, UniProt Q15699 118-204, L144R)
# ALX1 [36] = biological target: ALX1 (Homo sapiens, UniProt Q15699 118-204)
# Chain of ALX1 (Homo sapiens, UniProt Q15699 118-204) (Q15699 118-204): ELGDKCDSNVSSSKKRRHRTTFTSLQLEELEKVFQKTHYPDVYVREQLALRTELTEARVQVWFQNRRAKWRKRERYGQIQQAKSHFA
# Chain of NKX3-2 (Homo sapiens, UniProt P78367 192-278, P234S) (P78367 192-278 P234S): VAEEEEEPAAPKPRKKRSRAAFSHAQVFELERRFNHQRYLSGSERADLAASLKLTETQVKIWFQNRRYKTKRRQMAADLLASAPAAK
# Chain of NKX2-5 (Homo sapiens, UniProt P52952 125-210) (P52952 125-210): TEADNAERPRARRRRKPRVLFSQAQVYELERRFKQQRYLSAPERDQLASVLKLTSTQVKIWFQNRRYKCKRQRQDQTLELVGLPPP
# Chain of NKX3-2 (Homo sapiens, UniProt P78367 192-278) (P78367 192-278): as the sequence (P78367 192-278 P234S) above, with S43P counted along it
# Chain of NKX2-5 (Homo sapiens, UniProt P52952 125-210, R139K) (P52952 125-210 R139K): as the sequence (P52952 125-210) above, with R15K counted along it
# Chain of ALX3 (Homo sapiens, UniProt O95076 139-225, N203S) (O95076 139-225 N203S): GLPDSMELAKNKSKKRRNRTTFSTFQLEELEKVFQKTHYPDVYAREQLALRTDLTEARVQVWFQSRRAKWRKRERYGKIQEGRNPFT
# Chain of ALX3 (Homo sapiens, UniProt O95076 139-225, L168V) (O95076 139-225 L168V): as the sequence (O95076 139-225 N203S) above, with L30V, S65N counted along it
# Chain of ALX3 (Homo sapiens, UniProt O95076 139-225, L168Q) (O95076 139-225 L168Q): as the sequence (O95076 139-225 N203S) above, with L30Q, S65N counted along it
# Chain of ALX3 (Homo sapiens, UniProt O95076 139-225) (O95076 139-225): as the sequence (O95076 139-225 N203S) above, with S65N counted along it
# Chain of ALX3 (Homo sapiens, UniProt O95076 139-225, N203Q) (O95076 139-225 N203Q): as the sequence (O95076 139-225 N203S) above, with S65Q counted along it
# Chain of PROP1 (Homo sapiens, UniProt O75360 56-141) (O75360 56-141): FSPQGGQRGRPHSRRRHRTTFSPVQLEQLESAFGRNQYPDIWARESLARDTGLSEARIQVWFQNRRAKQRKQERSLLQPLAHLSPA
# Chain of ALX4 (Homo sapiens, UniProt Q9H161 200-286, Q225E) (Q9H161 200-286 Q225E): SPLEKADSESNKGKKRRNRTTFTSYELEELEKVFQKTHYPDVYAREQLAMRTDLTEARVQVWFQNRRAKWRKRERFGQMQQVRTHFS
# Chain of PROP1 (Homo sapiens, UniProt O75360 56-141, F88S) (O75360 56-141 F88S): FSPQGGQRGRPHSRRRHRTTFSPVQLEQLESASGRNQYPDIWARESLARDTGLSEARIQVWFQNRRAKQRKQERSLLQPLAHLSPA
# Chain of HOXD13 (Homo sapiens, UniProt P35453 263-343, T313A) (P35453 263-343 T313A): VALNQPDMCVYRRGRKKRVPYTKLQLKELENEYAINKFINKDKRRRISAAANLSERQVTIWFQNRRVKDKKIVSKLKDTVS
# Chain of HOXA2 (Homo sapiens, UniProt O43364 129-215, R185T) (O43364 129-215 R185T): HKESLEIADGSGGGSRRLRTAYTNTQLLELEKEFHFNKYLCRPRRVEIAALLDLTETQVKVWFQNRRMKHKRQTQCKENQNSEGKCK
# Chain of HOXA7 (Homo sapiens, UniProt P31268 116-202) (P31268 116-202): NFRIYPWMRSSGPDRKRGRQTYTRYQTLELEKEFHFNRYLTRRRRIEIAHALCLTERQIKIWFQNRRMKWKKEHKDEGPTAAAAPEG
# Chain of ALX4 (Homo sapiens, UniProt Q9H161 200-286) (Q9H161 200-286): as the sequence (Q9H161 200-286 Q225E) above, with E26Q counted along it
# Chain of MSX2 (Homo sapiens, UniProt P35548 130-214, R199I) (P35548 130-214 R199I): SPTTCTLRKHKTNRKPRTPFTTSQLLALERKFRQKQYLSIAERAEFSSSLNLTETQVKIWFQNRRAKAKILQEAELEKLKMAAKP
# Chain of HOXD13 (Homo sapiens, UniProt P35453 263-343) (P35453 263-343): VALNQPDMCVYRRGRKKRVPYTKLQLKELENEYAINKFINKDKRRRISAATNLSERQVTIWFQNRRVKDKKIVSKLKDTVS
# Chain of HOXC9 (Homo sapiens, UniProt P31274 178-260, K195R) (P31274 178-260 K195R): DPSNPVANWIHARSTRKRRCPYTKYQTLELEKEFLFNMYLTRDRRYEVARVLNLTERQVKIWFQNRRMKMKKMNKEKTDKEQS
# Chain of HOXC9 (Homo sapiens, UniProt P31274 178-260) (P31274 178-260): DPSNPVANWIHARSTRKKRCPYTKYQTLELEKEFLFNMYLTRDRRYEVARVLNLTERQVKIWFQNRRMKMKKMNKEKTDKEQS
# Chain of ALX1 (Homo sapiens, UniProt Q15699 118-204, L144V) (Q15699 118-204 L144V): as the sequence (Q15699 118-204) above, with L27V counted along it
# Chain of HOXA2 (Homo sapiens, UniProt O43364 129-215) (O43364 129-215): as the sequence (O43364 129-215 R185T) above, with T57R counted along it
# Chain of HOXD13 (Homo sapiens, UniProt P35453 263-343, T313R) (P35453 263-343 T313R): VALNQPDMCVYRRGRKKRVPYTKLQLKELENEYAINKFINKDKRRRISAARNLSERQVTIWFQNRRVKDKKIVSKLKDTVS
# Chain of HOXC9 (Homo sapiens, UniProt P31274 178-260, R193K) (P31274 178-260 R193K): as the sequence (P31274 178-260) above, with R16K counted along it
# Chain of HOXA2 (Homo sapiens, UniProt O43364 129-215, R185K) (O43364 129-215 R185K): as the sequence (O43364 129-215 R185T) above, with T57K counted along it
# Chain of HOXA7 (Homo sapiens, UniProt P31268 116-202, W177C) (P31268 116-202 W177C): as the sequence (P31268 116-202) above, with W62C counted along it
# Chain of HOXA2 (Homo sapiens, UniProt O43364 129-215, Y150S) (O43364 129-215 Y150S): as the sequence (O43364 129-215 R185T) above, with Y22S, T57R counted along it
# Chain of MSX2 (Homo sapiens, UniProt P35548 130-214) (P35548 130-214): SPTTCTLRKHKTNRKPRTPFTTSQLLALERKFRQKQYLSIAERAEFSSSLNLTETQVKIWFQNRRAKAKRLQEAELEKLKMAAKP
# Chain of PROP1 (Homo sapiens, UniProt O75360 56-141, R99H) (O75360 56-141 R99H): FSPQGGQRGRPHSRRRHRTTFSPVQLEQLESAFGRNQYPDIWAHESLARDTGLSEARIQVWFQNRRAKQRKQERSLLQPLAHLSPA
# Chain of MSX2 (Homo sapiens, UniProt P35548 130-214, F161Y) (P35548 130-214 F161Y): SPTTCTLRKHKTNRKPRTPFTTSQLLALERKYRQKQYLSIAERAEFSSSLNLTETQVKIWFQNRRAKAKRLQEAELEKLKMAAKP
# Chain of HOXC9 (Homo sapiens, UniProt P31274 178-260, R222W) (P31274 178-260 R222W): as the sequence (P31274 178-260) above, with R45W counted along it
# Chain of ALX1 (Homo sapiens, UniProt Q15699 118-204, L144R) (Q15699 118-204 L144R): as the sequence (Q15699 118-204) above, with L27R counted along it
sequence,measurement,setting,value
CCGAGGTC,binding signal,NKX2-5 [1],"8.47 upbm affinity estimate (log intensity, higher = more binding, comparable within an allelic series)"
same,binding signal,HOXA2 [2],"6.93 upbm affinity estimate (log intensity, higher = more binding, comparable within an allelic series)"
same,binding signal,HOXA2 [3],"10.2 upbm affinity estimate (log intensity, higher = more binding, comparable within an allelic series)"
same,binding signal,HOXA2 [4],"10.4 upbm affinity estimate (log intensity, higher = more binding, comparable within an allelic series)"
same,binding signal,HOXA2 [5],"7.18 upbm affinity estimate (log intensity, higher = more binding, comparable within an allelic series)"
same,binding signal,NKX2-5 [6],"8.66 upbm affinity estimate (log intensity, higher = more binding, comparable within an allelic series)"
ACCGTGTC,binding signal,NKX2-5 [1],"8.73 upbm affinity estimate (log intensity, higher = more binding, comparable within an allelic series)"
same,binding signal,HOXA7 [7],"8.54 upbm affinity estimate (log intensity, higher = more binding, comparable within an allelic series)"
same,binding signal,HOXA7 [8],"8.46 upbm affinity estimate (log intensity, higher = more binding, comparable within an allelic series)"
same,binding signal,NKX2-5 [6],"8.93 upbm affinity estimate (log intensity, higher = more binding, comparable within an allelic series)"
AGCCGGGG,binding signal,NKX2-5 [1],"9.08 upbm affinity estimate (log intensity, higher = more binding, comparable within an allelic series)"
same,binding signal,ALX4 [9],"8.22 upbm affinity estimate (log intensity, higher = more binding, comparable within an allelic series)"
same,binding signal,ALX4 [10],"8.28 upbm affinity estimate (log intensity, higher = more binding, comparable within an allelic series)"
same,binding signal,NKX2-5 [6],"9.03 upbm affinity estimate (log intensity, higher = more binding, comparable within an allelic series)"
ACGGGGGC,binding signal,NKX2-5 [1],"9.14 upbm affinity estimate (log intensity, higher = more binding, comparable within an allelic series)"
same,binding signal,HOXC9 [11],"9.65 upbm affinity estimate (log intensity, higher = more binding, comparable within an allelic series)"
same,binding signal,HOXC9 [12],"9.77 upbm affinity estimate (log intensity, higher = more binding, comparable within an allelic series)"
same,binding signal,ALX3 [13],"7.66 upbm affinity estimate (log intensity, higher = more binding, comparable within an allelic series)"
same,binding signal,HOXC9 [14],"9.64 upbm affinity estimate (log intensity, higher = more binding, comparable within an allelic series)"
same,binding signal,ALX3 [15],"7.79 upbm affinity estimate (log intensity, higher = more binding, comparable within an allelic series)"
same,binding signal,PROP1 [16],"6.75 upbm affinity estimate (log intensity, higher = more binding, comparable within an allelic series)"
same,binding signal,PROP1 [17],"6.67 upbm affinity estimate (log intensity, higher = more binding, comparable within an allelic series)"
same,binding signal,ALX3 [18],"7.65 upbm affinity estimate (log intensity, higher = more binding, comparable within an allelic series)"
same,binding signal,HOXC9 [19],"9.54 upbm affinity estimate (log intensity, higher = more binding, comparable within an allelic series)"
same,binding signal,ALX3 [20],"7.65 upbm affinity estimate (log intensity, higher = more binding, comparable within an allelic series)"
same,binding signal,PROP1 [21],"6.19 upbm affinity estimate (log intensity, higher = more binding, comparable within an allelic series)"
same,binding signal,ALX3 [22],"7.62 upbm affinity estimate (log intensity, higher = more binding, comparable within an allelic series)"
same,binding signal,NKX2-5 [6],"9.01 upbm affinity estimate (log intensity, higher = more binding, comparable within an allelic series)"
CAGGTCGC,binding signal,NKX2-5 [1],"9.22 upbm affinity estimate (log intensity, higher = more binding, comparable within an allelic series)"
same,binding signal,HOXD13 [23],"9.62 upbm affinity estimate (log intensity, higher = more binding, comparable within an allelic series)"
same,binding signal,HOXD13 [24],"9.82 upbm affinity estimate (log intensity, higher = more binding, comparable within an allelic series)"
same,binding signal,HOXD13 [25],"9.97 upbm affinity estimate (log intensity, higher = more binding, comparable within an allelic series)"
same,binding signal,NKX2-5 [6],"9.21 upbm affinity estimate (log intensity, higher = more binding, comparable within an allelic series)"
GAAGTGGA,binding signal,NKX2-5 [1],"11.7 upbm affinity estimate (log intensity, higher = more binding, comparable within an allelic series)"
same,binding signal,NKX2-6 [26],"11.3 upbm affinity estimate (log intensity, higher = more binding, comparable within an allelic series)"
same,binding signal,NKX3-2 [27],"12.5 upbm affinity estimate (log intensity, higher = more binding, comparable within an allelic series)"
same,binding signal,NKX2-5 [6],"11.8 upbm affinity estimate (log intensity, higher = more binding, comparable within an allelic series)"
same,binding signal,NKX3-2 [28],"12.6 upbm affinity estimate (log intensity, higher = more binding, comparable within an allelic series)"
CAAGTGGG,binding signal,NKX2-5 [1],"12.3 upbm affinity estimate (log intensity, higher = more binding, comparable within an allelic series)"
same,binding signal,NKX2-6 [26],"11.7 upbm affinity estimate (log intensity, higher = more binding, comparable within an allelic series)"
same,binding signal,NKX2-5 [6],"12.3 upbm affinity estimate (log intensity, higher = more binding, comparable within an allelic series)"
ACAATTAC,binding signal,NKX2-5 [1],"10.9 upbm affinity estimate (log intensity, higher = more binding, comparable within an allelic series)"
same,binding signal,MSX2 [29],"12.3 upbm affinity estimate (log intensity, higher = more binding, comparable within an allelic series)"
same,binding signal,MSX2 [30],"13.5 upbm affinity estimate (log intensity, higher = more binding, comparable within an allelic series)"
same,binding signal,MSX2 [31],"13.2 upbm affinity estimate (log intensity, higher = more binding, comparable within an allelic series)"
same,binding signal,NKX2-5 [6],"11 upbm affinity estimate (log intensity, higher = more binding, comparable within an allelic series)"
CACTTAGG,binding signal,NKX2-5 [1],"12.6 upbm affinity estimate (log intensity, higher = more binding, comparable within an allelic series)"
same,binding signal,NKX2-6 [26],"11.7 upbm affinity estimate (log intensity, higher = more binding, comparable within an allelic series)"
same,binding signal,NKX2-6 [32],"13.5 upbm affinity estimate (log intensity, higher = more binding, comparable within an allelic series)"
same,binding signal,NKX2-6 [33],"10.8 upbm affinity estimate (log intensity, higher = more binding, comparable within an allelic series)"
same,binding signal,NKX3-2 [27],"12.9 upbm affinity estimate (log intensity, higher = more binding, comparable within an allelic series)"
same,binding signal,NKX2-5 [6],"12.5 upbm affinity estimate (log intensity, higher = more binding, comparable within an allelic series)"
same,binding signal,NKX3-2 [28],"13 upbm affinity estimate (log intensity, higher = more binding, comparable within an allelic series)"
CGACCTCG,binding signal,NKX2-5 [1],"9.01 upbm affinity estimate (log intensity, higher = more binding, comparable within an allelic series)"
same,binding signal,ALX3 [13],"7.77 upbm affinity estimate (log intensity, higher = more binding, comparable within an allelic series)"
same,binding signal,ALX3 [15],"7.62 upbm affinity estimate (log intensity, higher = more binding, comparable within an allelic series)"
same,binding signal,ALX3 [18],"7.78 upbm affinity estimate (log intensity, higher = more binding, comparable within an allelic series)"
same,binding signal,ALX3 [20],"7.74 upbm affinity estimate (log intensity, higher = more binding, comparable within an allelic series)"
same,binding signal,ALX3 [22],"7.75 upbm affinity estimate (log intensity, higher = more binding, comparable within an allelic series)"
same,binding signal,NKX2-5 [6],"9.16 upbm affinity estimate (log intensity, higher = more binding, comparable within an allelic series)"
GTCCCAGA,binding signal,NKX2-5 [1],"8.89 upbm affinity estimate (log intensity, higher = more binding, comparable within an allelic series)"
same,binding signal,NKX2-6 [32],"9.24 upbm affinity estimate (log intensity, higher = more binding, comparable within an allelic series)"
same,binding signal,NKX2-6 [33],"9.41 upbm affinity estimate (log intensity, higher = more binding, comparable within an allelic series)"
same,binding signal,NKX2-5 [6],"8.98 upbm affinity estimate (log intensity, higher = more binding, comparable within an allelic series)"
ACACGTGT,binding signal,NKX2-5 [1],"9.32 upbm affinity estimate (log intensity, higher = more binding, comparable within an allelic series)"
same,binding signal,ALX1 [34],"6.61 upbm affinity estimate (log intensity, higher = more binding, comparable within an allelic series)"
same,binding signal,ALX1 [35],"6.61 upbm affinity estimate (log intensity, higher = more binding, comparable within an allelic series)"
same,binding signal,ALX1 [36],"6.65 upbm affinity estimate (log intensity, higher = more binding, comparable within an allelic series)"
same,binding signal,NKX2-5 [6],"9.25 upbm affinity estimate (log intensity, higher = more binding, comparable within an allelic series)"
CGACTGGC,binding signal,NKX2-5 [1],"8.66 upbm affinity estimate (log intensity, higher = more binding, comparable within an allelic series)"
same,binding signal,NKX2-6 [26],"9.39 upbm affinity estimate (log intensity, higher = more binding, comparable within an allelic series)"
same,binding signal,NKX2-5 [6],"8.72 upbm affinity estimate (log intensity, higher = more binding, comparable within an allelic series)"
GCACTTAC,binding signal,NKX2-5 [1],"12.3 upbm affinity estimate (log intensity, higher = more binding, comparable within an allelic series)"
same,binding signal,NKX2-6 [26],"11.6 upbm affinity estimate (log intensity, higher = more binding, comparable within an allelic series)"
same,binding signal,NKX2-6 [32],"13.3 upbm affinity estimate (log intensity, higher = more binding, comparable within an allelic series)"
same,binding signal,NKX2-6 [33],"10.6 upbm affinity estimate (log intensity, higher = more binding, comparable within an allelic series)"
same,binding signal,NKX3-2 [27],"12.7 upbm affinity estimate (log intensity, higher = more binding, comparable within an allelic series)"
same,binding signal,NKX3-2 [28],"12.8 upbm affinity estimate (log intensity, higher = more binding, comparable within an allelic series)"
